Results on 13 molecules are retold here after PubChem BioAssay (EPA / NIEHS).

Assay [1] has as its target Myc proto-oncogene protein (Homo sapiens) (UniProt P01106). The assay is described as follows: ATG_Myc_CIS: Attagene CIS-FACTORIAL HepG2 Assay for human Myelocytomatosis (Myc) Proto-Oncogene Transcription Factor (AID 2282990). The conditions noted are these: HepG2, Attagene cis-reporter transcription factor activity; actives raise or lower the signal. Put shortly: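 HepG2, transient MRTU transfection (cis promoters, endogenous TFs); 24 h dosing; TriZol RNA → oligo(dT) RT → PCR → 6-FAM primer extension → HpaI cut → CE. Bidirectional fit vs DMSO.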

Assay [2] is described as follows: ATG_NF_kB_CIS: Attagene CIS-FACTORIAL HepG2 Assay for human Nuclear Factor Kappa B (NF-kB) (AID 2282991). The conditions noted are these: HepG2 Attagene cis-factorial NF-kB reporter mRNA; actives raise or lower the signal. A digest of the protocol: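 HepG2 cells transfected with cis-promoter-driven reporter units, so endogenous transcription factor activity is measured. Reporter mRNA quantified 24 h after dosing by RT-PCR and capillary electrophoresis, with bidirectional fitting against DMSO.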

Assay [3] can be described thus: ATG_NRF2_ARE_CIS: Attagene CIS-FACTORIAL HepG2 Assay for human Nuclear Factor Erythroid 2 Related Factor 2 (NFR2) response to Antioxidant Response Elements (ARE) (AID 2282992).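 On AC50: reporter mRNA level measured by RT-PCR and capillary electrophoresis fluorescence.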 The conditions noted are these: HepG2 Attagene ARE/NRF2 reporter, transcription factor activity; actives raise or lower the signal. A digest of the protocol: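 Fluorescence intensity of reporter-specific cDNA fragments, separated by capillary electrophoresis, reflects mRNA induction in transfected HepG2 cells at 24 h. Activity is fitted bidirectionally, DMSO serving as baseline.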

Assay [4] can be described thus: ATG_Oct_MLP_CIS: Attagene CIS-FACTORIAL HepG2 Assay for human Octamer-Binding Transcription Factor (Oct) (AID 2282993). The conditions noted are these: HepG2 Attagene cis-factorial Oct reporter, mRNA; actives raise or lower the signal. A digest of the protocol:
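Multiplexed cis-reporter assay in human liver HepG2 cells, 24 h incubation. Reporter RNA amplified and labelled, then resolved by capillary electrophoresis; DMSO serves as negative control and baseline.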

In assay [5] the target is Cellular tumor antigen p53 (Homo sapiens) (UniProt P04637). Description: ATG_p53_CIS: Attagene CIS-FACTORIAL HepG2 Assay for human p53 Transcription Factor (AID 2282994). The conditions noted are these: HepG2 p53 cis-element reporter, Attagene mRNA; actives raise or lower the signal. A digest of the protocol:
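Transiently transfected HepG2 (multiple cis reporter transcription units); exposure 24 h; reporter RNA via RT-PCR, 6-FAM extension, 2 h HpaI digest at 37 C, CE detection; DMSO baseline.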

For assay [6], the target named is human Peroxisome Proliferator-activated Receptor alpha (PPARa), PPARA (gene 5465) (UniProt Q07869). The assay is described as follows: ATG_PPARa_TRANS: Attagene TRANS-FACTORIAL HepG2 Assay for human Peroxisome Proliferator-activated Receptor alpha (PPARa) (AID 2283001; active means hit-call score of the fitted dose curve at least 0.9, where 1 is the maximum). A digest of the protocol:
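Transfected HepG2 cells treated with test chemical for 24 h. RNA isolated, reverse-transcribed with oligo(dT), PCR-amplified, FAM-labelled and HpaI-digested. Fragments sized by capillary electrophoresis; gain-of-signal fit relative to DMSO.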

For assay [7], the target named is human Retinoic Acid Receptor beta (RARb), RARB (gene 5915) (UniProt P10826). Description: ATG_RARb_TRANS: Attagene TRANS-FACTORIAL HepG2 Assay for human Retinoic Acid Receptor beta (AID 2283004; active means hit-call score of the fitted dose curve at least 0.9, where 1 is the maximum). A digest of the protocol: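 HepG2 cells were transiently transfected with GAL4-UAS reporter units that report activity of exogenous chimeric NR-Gal4 proteins, then exposed to compound for 24 h. Reporter mRNA was quantified by RT-PCR with capillary electrophoresis fluorescence, as gain of signal over DMSO.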

In assay [8] the target is Nuclear receptor subfamily 1 group I member 2 (Homo sapiens) (UniProt O75469). The assay is described as follows: ATG_PXR_TRANS: Attagene TRANS-FACTORIAL HepG2 Assay for human Pregnane X Receptor (PXR) (AID 2283008; active means hit-call score of the fitted dose curve at least 0.9, where 1 is the maximum). Put shortly:
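Transient HepG2 transfectants carrying multiplexed reporter transcription units; PXR activity read through a Gal4 chimera. 24 h exposure. RT-PCR/CE fluorescence; upward curve fit referenced to DMSO.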

Assay [9] concerns the target Retinoic acid receptor alpha (Homo sapiens) (UniProt P10276). Description: ATG_RARa_TRANS: Attagene TRANS-FACTORIAL HepG2 Assay for human Retinoic Acid Receptor alpha (RARa) (AID 2283005; active means hit-call score of the fitted dose curve at least 0.9, where 1 is the maximum). A digest of the protocol:
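Reporter transcripts, measured by RT-PCR with fluorescent labeling and capillary electrophoresis after 24 h dosing, reflect activity of an exogenous human RARa–GAL4 fusion in transiently transfected HepG2. Fitted for increase relative to DMSO.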

For assay [10], the target named is Peroxisome proliferator-activated receptor gamma (Homo sapiens) (UniProt P37231). Description: ATG_PPARg_TRANS: Attagene TRANS-FACTORIAL HepG2 Assay for human Peroxisome Proliferator-activated Receptor-gamma (PPARg) (AID 2283007; active means hit-call score of the fitted dose curve at least 0.9, where 1 is the maximum). Put shortly:
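HepG2 cells are transiently transfected with GAL4-UAS reporter units driven by chimeric NR-Gal4 fusions and dosed for 24 h. Reporter mRNA is quantified by RT-PCR, 6-FAM labelling, HpaI digestion and capillary electrophoresis. Induction is scored against DMSO.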

Assay [11] deals with human Peroxisome Proliferator-activated Receptor delta (PPARd), PPARD (gene 5467) (UniProt Q03181). The assay is described as follows: ATG_PPARd_TRANS: Attagene TRANS-FACTORIAL HepG2 Assay for human Peroxisome Proliferator-activated Receptor delta (PPARd) (AID 2283002; active means hit-call score of the fitted dose curve at least 0.9, where 1 is the maximum). Put shortly: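 Transient HepG2 transfection (multiple GAL4-UAS RTUs, chimeric receptor-Gal4); 24 h dosing; total RNA → oligo(dT) RT → PCR → 6-FAM primer extension → HpaI cut → CE. Positive direction vs DMSO.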

Assay [12] addresses human Retinoic Acid Receptor gamma (RARg), RARG (gene 5916) (UniProt P13631). Description: ATG_RARg_TRANS: Attagene TRANS-FACTORIAL HepG2 Assay for human Retinoic Acid Receptor gamma (RARg) (AID 2283009; active means hit-call score of the fitted dose curve at least 0.9, where 1 is the maximum). A digest of the protocol:
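Gain-of-signal relative to DMSO is reported from fluorescent capillary electrophoresis of RT-PCR reporter products. These came from HepG2 cells expressing transfected RARg-GAL4 chimeras with UAS reporters, harvested 24 h after dosing.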

Assay [13] addresses human RAR-related Orphan Receptor beta (RORb), RORB (gene 6096) (UniProt Q92753). Description: ATG_RORb_TRANS: Attagene TRANS-FACTORIAL HepG2 Assay for human RAR-related Orphan Receptor beta (RORb) (AID 2283010; active means hit-call score of the fitted dose curve at least 0.9, where 1 is the maximum). Put shortly:
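Multiplexed transcription-factor reporter assay: HepG2 cells transiently carrying NR-Gal4/GAL4-UAS constructs, 24 h treatment, mRNA quantified by RT-PCR plus capillary electrophoresis fluorescence; activity scored as induction over DMSO.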

Assay [14] concerns the target human RAR-related Orphan Receptor gamma (RORg), RORC (gene 6097) (UniProt P51449). Description: ATG_RORg_TRANS: Attagene TRANS-FACTORIAL HepG2 Assay for human RAR-related Orphan Receptor gamma (RORg) (AID 2283011; active means hit-call score of the fitted dose curve at least 0.9, where 1 is the maximum). Put shortly:
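HepG2 cells transiently transfected with GAL4-UAS reporter units and chimeric RORg-Gal4 construct; after 24 h chemical exposure, reporter mRNA measured by RT-PCR with fluorescent capillary electrophoresis, gain of signal fitted against DMSO.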

Each structure is given as a SMILES string. Results filed as inconclusive are left out. The source made the active and inactive calls. How the source made its calls, unless noted: active means hit-call score of the fitted dose curve at least 0.9, where 1 is the maximum; inactive means score below 0.9.

Myc proto-oncogene protein (Homo sapiens), sequence (P01106 whole entry, looked up): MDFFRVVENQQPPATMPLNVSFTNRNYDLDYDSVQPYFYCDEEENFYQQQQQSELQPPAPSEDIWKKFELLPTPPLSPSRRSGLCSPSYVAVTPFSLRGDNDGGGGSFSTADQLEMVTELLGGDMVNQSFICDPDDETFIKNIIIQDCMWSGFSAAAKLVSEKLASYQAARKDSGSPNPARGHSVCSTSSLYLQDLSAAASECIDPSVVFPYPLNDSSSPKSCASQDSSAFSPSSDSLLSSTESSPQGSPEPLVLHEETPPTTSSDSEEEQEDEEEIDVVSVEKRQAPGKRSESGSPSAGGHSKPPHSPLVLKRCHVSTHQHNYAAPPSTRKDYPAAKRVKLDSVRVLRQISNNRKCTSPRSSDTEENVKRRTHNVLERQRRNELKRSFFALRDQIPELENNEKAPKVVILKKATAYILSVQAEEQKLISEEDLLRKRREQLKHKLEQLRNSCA
human Peroxisome Proliferator-activated Receptor alpha (PPARa), PPARA (gene 5465), sequence (Q07869 whole entry, looked up, the tested form may be a part): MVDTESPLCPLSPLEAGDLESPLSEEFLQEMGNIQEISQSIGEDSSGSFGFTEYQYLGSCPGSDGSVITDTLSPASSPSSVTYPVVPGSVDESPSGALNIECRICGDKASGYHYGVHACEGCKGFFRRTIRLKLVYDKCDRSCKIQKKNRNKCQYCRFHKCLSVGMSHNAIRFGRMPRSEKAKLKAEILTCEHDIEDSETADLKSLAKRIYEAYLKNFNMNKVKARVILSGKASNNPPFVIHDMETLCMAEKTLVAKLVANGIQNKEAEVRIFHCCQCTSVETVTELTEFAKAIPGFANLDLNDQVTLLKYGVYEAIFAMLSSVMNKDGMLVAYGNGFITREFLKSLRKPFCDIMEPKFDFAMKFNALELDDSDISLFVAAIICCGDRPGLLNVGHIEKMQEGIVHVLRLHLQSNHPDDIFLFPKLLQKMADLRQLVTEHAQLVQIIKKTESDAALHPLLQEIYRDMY
Cellular tumor antigen p53 (Homo sapiens), sequence (P04637 whole entry, looked up): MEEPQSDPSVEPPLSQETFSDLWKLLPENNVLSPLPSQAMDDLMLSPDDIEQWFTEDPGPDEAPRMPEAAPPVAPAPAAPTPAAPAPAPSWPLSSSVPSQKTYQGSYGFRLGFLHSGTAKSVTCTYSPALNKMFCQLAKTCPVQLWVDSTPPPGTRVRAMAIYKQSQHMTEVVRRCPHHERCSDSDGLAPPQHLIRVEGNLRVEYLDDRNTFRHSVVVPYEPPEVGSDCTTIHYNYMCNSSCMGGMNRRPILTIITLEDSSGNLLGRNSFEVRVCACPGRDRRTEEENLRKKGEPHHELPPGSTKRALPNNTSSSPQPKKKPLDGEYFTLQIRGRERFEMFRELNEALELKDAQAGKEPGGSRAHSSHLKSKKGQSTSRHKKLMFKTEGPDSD
Nuclear receptor subfamily 1 group I member 2 (Homo sapiens), sequence (O75469 whole entry, looked up, the tested form may be a part): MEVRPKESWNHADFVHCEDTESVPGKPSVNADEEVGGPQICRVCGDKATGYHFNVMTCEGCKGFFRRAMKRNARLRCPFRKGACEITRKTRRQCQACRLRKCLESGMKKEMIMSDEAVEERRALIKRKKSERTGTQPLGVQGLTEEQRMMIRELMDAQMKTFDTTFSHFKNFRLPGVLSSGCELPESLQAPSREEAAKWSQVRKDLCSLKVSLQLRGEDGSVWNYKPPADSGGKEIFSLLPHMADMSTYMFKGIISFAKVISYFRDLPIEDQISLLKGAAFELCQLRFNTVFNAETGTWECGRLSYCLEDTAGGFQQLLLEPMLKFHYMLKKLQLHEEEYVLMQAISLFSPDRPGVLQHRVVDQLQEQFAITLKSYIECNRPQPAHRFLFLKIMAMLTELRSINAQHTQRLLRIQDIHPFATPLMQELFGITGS
human Retinoic Acid Receptor gamma (RARg), RARG (gene 5916), sequence (P13631 whole entry, looked up, the tested form may be a part): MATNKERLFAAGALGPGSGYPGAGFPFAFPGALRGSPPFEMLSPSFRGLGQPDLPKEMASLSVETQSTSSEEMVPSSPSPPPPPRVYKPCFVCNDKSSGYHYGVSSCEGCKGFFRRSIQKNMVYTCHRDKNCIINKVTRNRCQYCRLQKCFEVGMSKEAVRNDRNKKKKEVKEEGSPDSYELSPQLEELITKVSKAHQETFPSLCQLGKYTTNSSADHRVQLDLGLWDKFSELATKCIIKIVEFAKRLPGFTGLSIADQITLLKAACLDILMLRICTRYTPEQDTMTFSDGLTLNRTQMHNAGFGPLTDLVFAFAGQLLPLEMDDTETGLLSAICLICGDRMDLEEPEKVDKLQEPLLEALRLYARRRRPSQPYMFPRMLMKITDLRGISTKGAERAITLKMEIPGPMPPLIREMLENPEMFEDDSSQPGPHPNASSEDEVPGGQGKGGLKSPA
human Peroxisome Proliferator-activated Receptor delta (PPARd), PPARD (gene 5467), sequence (Q03181 whole entry, looked up, the tested form may be a part): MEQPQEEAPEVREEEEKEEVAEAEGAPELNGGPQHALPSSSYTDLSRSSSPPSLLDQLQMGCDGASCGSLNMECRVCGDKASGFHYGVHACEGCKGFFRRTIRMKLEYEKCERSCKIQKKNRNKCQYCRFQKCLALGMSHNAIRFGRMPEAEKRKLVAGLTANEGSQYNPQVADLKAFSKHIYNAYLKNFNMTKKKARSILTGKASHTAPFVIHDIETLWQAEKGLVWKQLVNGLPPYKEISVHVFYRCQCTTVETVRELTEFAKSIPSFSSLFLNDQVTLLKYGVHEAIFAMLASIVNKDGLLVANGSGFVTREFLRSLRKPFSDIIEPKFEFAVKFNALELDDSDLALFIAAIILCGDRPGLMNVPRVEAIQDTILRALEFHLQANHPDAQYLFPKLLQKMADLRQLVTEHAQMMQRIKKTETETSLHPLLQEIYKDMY
human Retinoic Acid Receptor beta (RARb), RARB (gene 5915), sequence (P10826 whole entry, looked up, the tested form may be a part): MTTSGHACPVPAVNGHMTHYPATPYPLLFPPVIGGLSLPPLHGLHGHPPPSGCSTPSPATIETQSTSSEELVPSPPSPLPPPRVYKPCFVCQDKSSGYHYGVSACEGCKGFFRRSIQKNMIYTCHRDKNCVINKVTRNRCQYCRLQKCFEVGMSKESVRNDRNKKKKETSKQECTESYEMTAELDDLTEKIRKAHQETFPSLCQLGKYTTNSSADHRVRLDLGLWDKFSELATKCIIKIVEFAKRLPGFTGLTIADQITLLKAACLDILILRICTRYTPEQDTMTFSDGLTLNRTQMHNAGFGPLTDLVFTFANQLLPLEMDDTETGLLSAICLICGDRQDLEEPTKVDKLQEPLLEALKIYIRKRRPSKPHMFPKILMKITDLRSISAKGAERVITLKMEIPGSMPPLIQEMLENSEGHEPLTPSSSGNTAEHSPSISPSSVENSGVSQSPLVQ
human RAR-related Orphan Receptor beta (RORb), RORB (gene 6096), sequence (Q92753 whole entry, looked up, the tested form may be a part): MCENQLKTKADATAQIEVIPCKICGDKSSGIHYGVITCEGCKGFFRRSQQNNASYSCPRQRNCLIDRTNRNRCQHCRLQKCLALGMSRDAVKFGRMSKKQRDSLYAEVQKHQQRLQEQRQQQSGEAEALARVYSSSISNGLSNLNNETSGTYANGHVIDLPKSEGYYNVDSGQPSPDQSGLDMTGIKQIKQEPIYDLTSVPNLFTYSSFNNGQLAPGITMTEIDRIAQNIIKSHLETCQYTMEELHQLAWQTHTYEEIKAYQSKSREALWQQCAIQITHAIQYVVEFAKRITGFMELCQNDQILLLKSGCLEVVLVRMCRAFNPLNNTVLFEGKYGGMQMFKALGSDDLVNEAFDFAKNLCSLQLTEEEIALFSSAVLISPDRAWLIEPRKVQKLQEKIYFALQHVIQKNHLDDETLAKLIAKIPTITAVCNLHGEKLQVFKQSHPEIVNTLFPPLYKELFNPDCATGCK
Retinoic acid receptor alpha (Homo sapiens), sequence (P10276 whole entry, looked up, the tested form may be a part): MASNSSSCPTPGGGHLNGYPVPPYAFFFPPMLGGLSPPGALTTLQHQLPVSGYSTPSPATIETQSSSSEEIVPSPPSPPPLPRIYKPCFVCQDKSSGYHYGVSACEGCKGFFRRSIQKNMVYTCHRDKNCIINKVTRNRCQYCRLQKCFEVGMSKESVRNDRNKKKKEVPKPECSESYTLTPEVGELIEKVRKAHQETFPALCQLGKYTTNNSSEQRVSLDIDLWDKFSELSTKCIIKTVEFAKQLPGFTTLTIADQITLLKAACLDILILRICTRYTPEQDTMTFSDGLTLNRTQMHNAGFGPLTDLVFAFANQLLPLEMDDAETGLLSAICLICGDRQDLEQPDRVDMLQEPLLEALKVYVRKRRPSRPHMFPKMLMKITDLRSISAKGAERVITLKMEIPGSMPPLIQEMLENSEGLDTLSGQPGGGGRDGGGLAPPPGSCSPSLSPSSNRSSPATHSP
Peroxisome proliferator-activated receptor gamma (Homo sapiens), sequence (P37231 whole entry, looked up, the tested form may be a part): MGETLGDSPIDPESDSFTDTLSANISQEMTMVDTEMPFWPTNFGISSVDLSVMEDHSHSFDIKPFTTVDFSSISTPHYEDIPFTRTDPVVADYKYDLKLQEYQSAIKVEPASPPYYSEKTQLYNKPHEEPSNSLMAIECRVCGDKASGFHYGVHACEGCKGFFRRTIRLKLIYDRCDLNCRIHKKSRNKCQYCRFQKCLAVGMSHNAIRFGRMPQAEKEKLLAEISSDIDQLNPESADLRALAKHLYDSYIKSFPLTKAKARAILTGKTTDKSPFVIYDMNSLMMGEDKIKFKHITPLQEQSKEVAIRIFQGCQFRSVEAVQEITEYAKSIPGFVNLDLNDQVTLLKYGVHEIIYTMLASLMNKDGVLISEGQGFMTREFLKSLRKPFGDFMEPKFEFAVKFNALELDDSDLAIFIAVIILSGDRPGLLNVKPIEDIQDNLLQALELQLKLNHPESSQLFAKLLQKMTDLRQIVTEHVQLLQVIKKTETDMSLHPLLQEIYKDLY

Turning to `O=C(O)c1cc(C(=O)O)cc([N+](=O)[O-])c1`, the molecule was called inactive in assay [1], in [2], in assay [3], in assay [4], in [5] and in [6]. The outcome in assay [7] and in assay [8] was inactive.

As to `O=C(Nc1ccc2c(c1)Cc1ccccc1-2)C(F)(F)F`, the molecule was classed as inactive in [1], in [2], in assay [5], in assay [6], in assay [9] and in [10]. In addition, the concentration at half-maximal activity (AC50) (in general, the concentration at which the activity in the assay is half-maximal) in assay [3] was 24.8 µM (active); in assay [4], 24.5 µM (active); in [8], 27.7 µM (active).

`CCCCC1CCC(O)CC1` (centres undefined): the molecule was classed as inactive in assay [1], in [2], in assay [3], in [4], in assay [5] and in [11]. For the same molecule, the outcome in assay [7], in assay [9], in assay [10] and in assay [12] was inactive.

Consider `CCCN(CCC)S(=O)(=O)c1ccc(C(=O)O)cc1`, for which the outcome in assay [1], in assay [2], in assay [3], in [4], in [5] and in assay [6] was inactive. Moreover, the molecule was called inactive in assay [10] and in assay [13]. In addition, the AC50 in assay [8] is 18.7 µM (active).

Turning to `CCCCSCCCC`, the molecule was classed as inactive in [1], in assay [2], in assay [3], in [4], in assay [5] and in assay [11]. Besides, the result in assay [10] and in assay [8] was inactive.

Turning to `CN1C(=O)c2ccccc2C1=O`, the call in assay [1], in assay [2], in assay [3], in [4], in assay [5] and in [6] was inactive. Moreover, the call in assay [11], in assay [12] and in [14] was inactive.

As for `Nc1ccccc1[N+](=O)[O-]`, the outcome in assay [1], in [2], in assay [3], in [4], in assay [5] and in assay [11] was inactive. In addition, the result in assay [10] and in assay [8] was inactive.

Consider `Cc1cc(S(=O)(=O)O)ccc1N=Nc1c(O)ccc2ccccc12`, for which the molecule was called inactive in assay [1], in [2], in assay [3], in [4], in assay [5] and in assay [6]. The outcome in assay [7], in assay [9], in assay [10], in assay [8], in assay [12] and in assay [13] was inactive.

Regarding `COc1cc(C(C)C)ccc1C`, the molecule was classed as inactive in assay [1], in assay [2], in assay [3], in assay [4], in [5] and in assay [11]. The result in [7], in assay [9] and in [12] was inactive.

Take `CCCCCCCCCCCCN1CCCCCC1=O`: the result in assay [1], in assay [2], in assay [4], in assay [5], in assay [11] and in [10] was inactive. For the same molecule, in assay [12], the outcome was inactive. Moreover, the AC50 in [3] is 10.9 µM (active); in assay [8], 1.93 µM (active).

With `CCOC(=O)CN`, the outcome in [1], in assay [2], in assay [3], in assay [4], in assay [5] and in assay [11] was inactive. Further, the molecule was classed as inactive in assay [7], in assay [10], in assay [12] and in [13].

For the molecule `[O-]n1ccccc1=S.[O-]n1ccccc1=S.[Zn+2]`, the molecule was called inactive in [1], in [3], in assay [4], in assay [5], in assay [11] and in assay [7]. Further, the result in assay [9], in assay [10] and in [13] was inactive. Moreover, the AC50 in [2] was 0.999 µM (active).

On to `CC(C)CC(C)CC(O)CC(C)C` (centres undefined), for which the molecule was called inactive in assay [1], in assay [2], in assay [4], in [5], in [6] and in assay [9]. In assay [12], the call was inactive. The AC50 in assay [3] was 100 µM (active).
